Laboratory results: PubChem BioAssay AID651568 (National Center for Advancing Translational Sciences (NCATS), 2012)
In all, about 1,200 compounds went through this assay and about 55 (5%) were called active. Not shown: some 15% with an inconclusive outcome. Only a selection was taken, and actives are over-represented in it overall. A number with no mark means an inactive call. Calls follow the shape of the dose curve; as a rule, active = well fitted inhibition curve with a large enough effect; inconclusive = small, poorly fitted or top-dose-only effect; inactive = no such curve, though single readings can be large or run the other way.

test: qHTS Assay to Find Inhibitors of Chronic Active B-Cell Receptor Signaling: Hit Validation in Renilla Reporter Assay; conditions: TMD8 IkB-Renilla luciferase reporter, NF-kB signaling; series mostly up to 57.5 µM; activity change, negative = inhibition: at the top concentration; also: nearly all actives have a fitted effect of over 70% in size
Excerpt: Diffuse large B-cell lymphoma (DLBCL) is the most common category of non-Hodgkin lymphoma, with ~20,000 new cases per year in the United States. DLBCL should be regarded as a collection of different neoplasms. Microarray gene expression analysis has defined two principal types of DLBCL, named for their similarity to normal B cell stages or activation states: a germinal center B-cell (GCB) type, and an activated B-cell (ABC) type. In ABC-DLBCL, a constitutive high-level activity of the NF-kappaB family of transcription factors has been observed (1) and NF-kappaB target genes are more highly expressed in ABC primary tumors than in GCB tumors. Functional studies have shown a constitutive high-level activity of the IkappaB (inhibitor of kappa-B) kinase (IKK) complex. […] Further analysis of DLBCL primary tumors for NF-kappaB target gene expression imply that although CARD11 is required for constitutive IKK activity in all ABC-DLBCL lines, mutations in CARD11 may be the root cause of IKK activation only in lines or tumors with such mutations. In other words, CARD11 mutations may explain NF-kappaB activation in only 10% of ABC-DLBCL cases. […] This process has been termed 'chronic active BCR signaling' (CABS). The goal of this screen is to find small-molecule inhibitors of the CABS pathway found in ABC-DLBCL lines using a cell-based assay that measures IkappaBalpa stability, which has already been extensively validated in the OCI-Ly3 line (PubChem AID:445; REF: 4). […] Hits from the primary screen were tested in this orthogonal secondary assay. NIH Molecular Libraries Probe Production Network [MLPCN] NIH Chemical Genomics Center [NCGC] MLPCN Grant: R03 DA031086 PI Name: Dr. R. Eric Davis
The IkB-Photinus/Renilla reporter assay differs from the primary assay in that the reporters are constitutively expressed, and based on luciferases that are different from the click beetle luciferases and each other. These differences should help to eliminate artifactual sources of activity specific to the primary assay. This assay uses the Dual-Glo substrate from Promega; extensively validated in a 96-well format, it could be converted to a smaller-well format. All lines needed for the IkB-Photinus/Renilla assay have already been prepared and extensively validated
% is scaled to controls: 0 for no effect and ±100 for the full control effect; potency is read from the fitted curve at half-maximal effect.

Structure (SMILES)	activity change, negative = inhibition	Potency
CCOC(=O)c1c(C)n(C)c2ccc(OC)c(NC(=O)CN3CCN(C(=O)c4ccco4)CC3)c12	0.121%	
COc1ccc2cc(C3c4cc(OC)c(OC)cc4CCN3C(=O)c3ccco3)c(=O)[nH]c2c1 (stereo unspecified)	0.254%	
O=C(Oc1ccc(Cl)c2cccnc12)C12CC3CC(CC(C3)C1)C2	-1.45%	
COC(=O)C1=C(C)NC(C)=C(C(=O)OC)C1/C=C/c1ccccc1	22.2%	
COc1ccc(-c2cnnn2-c2ccc(NC(=O)c3ccc(S(=O)(=O)N4CCCCC4)cc3)cc2)cc1OC	9.05%	
CCOc1ccc(OCc2ccc(C(=O)N/N=C(\C)c3ccccn3)cc2)cc1	-3.8%	
CC(C)(C)c1ccc(C(=O)CCC(=O)NCc2ccccc2)cc1	-2.67%	
COc1ccc(CNc2nc(NCc3ccc(OC)cc3)c3ncn(C4CCCC4)c3n2)cc1	-20.9%	
Cn1c(=O)[nH]c(=O)c2c1nc(SCC(N)=O)n2Cc1cccc(Br)c1	3.59%	
O=S1(=O)C=C(Sc2nc3cc(Cl)ccc3o2)c2ccccc21		8.49 µM (active)
COc1ccc(/C=C/C(=O)c2cc(F)ccc2OC(=O)c2ccccc2C)cc1OC		13.5 µM (active)
O=C(Oc1c(Cl)cc(Cl)c2cccnc12)c1ccco1		12 µM (active)
COCCn1c(-c2cccc([N+](=O)[O-])c2)nc2c1c(=O)[nH]c(=O)n2Cc1ccccc1	-17.5%	
O=C(Oc1c(CN2CCOCC2)cc(Cl)c2cccnc12)c1ccc(F)cc1	-18.7%	
COc1ccc(C)cc1NC(=O)CNC(c1ccccc1)c1ccc(C)cc1 (stereo unspecified)	3.62%	
O=[N+]([O-])c1cc(/C=N/O)ccc1Sc1ccccc1	3.47%	
Cc1ccccc1C(=O)Oc1ccc2ccc(O)cc2c1	1.03%	
O=c1cc(-c2ccccc2)[nH]c2ccccc12	1.97%	
CC(=O)c1cc(C#N)c(SCCC(C)C)nc1C	-0.979%	
CC[C@@H](C)[C@H](NC(=O)CCc1c(C)c2cc3c4c(oc3c(C)c2oc1=O)CCCC4)C(=O)O	-26.6%	
CC1CCCN(c2ccc([N+](=O)[O-])cc2C(=O)c2ccccc2)C1 (stereo unspecified)	1.52%	
NC(=O)c1c(NC(=O)CSc2nc(N)cc(=O)[nH]2)sc2c1CCCC2	-13.8%	
Cc1ccc(/C=N/NC(=O)c2cc(-c3cccnc3)nc3ccccc23)cc1	-4.67%	
CCOC(=O)c1[nH]c(C)c(C(=O)c2cc(F)ccc2F)c1C	-10.3%	
COc1ccc(/C=C/c2ccncc2)cc1OC	1.23%	
Cc1ccccc1Nc1nc(N)nc(COC(=O)c2cccc(S(=O)(=O)N(C)C)c2)n1	15%	

Structure (SMILES)	activity change, negative = inhibition	Potency
N=C1SCC(=O)N1c1ncc(Cc2ccccc2Cl)s1		8.49 µM (active)
O=C(COc1ccccc1-c1ccccc1)N/N=C/c1ccc2ccccc2c1	-0.205%	
COc1ccc(C)cc1NS(=O)(=O)c1ccc(-c2cnc(C3CC3)o2)cc1	22.8%	
Cc1c(C(=O)N/N=C/c2ccc(Cl)cc2)[nH]c2ccc(Cl)cc12	-78.9%	
CCOc1cc(/C=C2\CN(C)C/C(=C\c3ccc(O)c(OCC)c3)C2=O)ccc1O		5.36 µM (active)
C=CCOc1ccc(/C=C2\SC(N)=NC2=O)cc1OC	1.12%	
CN(C)c1nc(=Nc2cccc(Cl)c2)ss1		10.7 µM (active)
CC[C@]12c3[nH]c4cc(CCC(=O)N(C)C)ccc4c3CCN1C(=O)[C@@H](CC(=O)NCCCN(C)C)C[C@@H]2C(=O)N1CCN(C(=O)c2ccco2)CC1	-12.6%	
O=C(c1cc([N+](=O)[O-])ccc1N1CCOCC1)N1CCN(c2ccccc2)CC1	0.66%	
CCCC(=O)OCCNc1cc(Sc2nccn2C)c2nonc2c1[N+](=O)[O-]		3.79 µM (active)
CCOC(=O)C1=C(COC(=O)/C=C/c2ccc(O)c(OC)c2)NC(=O)NC1C (stereo unspecified)	-15%	
Cn1c(=O)n(Cc2ccccc2Cl)c2ccccc21	7.35%	
CCOC(=O)CSC1=C(C#N)C(c2ccc(C)o2)CC(=O)N1 (stereo unspecified)	-23.1%	
Cc1nc(N2N=C(c3ccc(Cl)cc3)CC2c2ccco2)sc1C(=O)N(C)C (stereo unspecified)	2.02%	
COc1ccc(/C=C2\CCc3ccccc3C2=O)cc1O		26.9 µM (active)
COc1ccc(NC(=S)N/N=C/c2ccc(F)cc2)cc1OC	2.21%	
N=C1SCC(=O)N1c1ncc(Cc2cccc(Cl)c2)s1		3.01 µM (active)
CCOc1ccc(C2=Nn3c(nnc3-c3ccccc3OC)SC2)cc1	-24.7%	
O=C(/C=C/c1cccs1)c1cc(Br)ccc1OC(=O)N1CCOCC1		26.9 µM (active)
O=C1NC(=Nc2ccc(O)cc2)S/C1=C\C=C\c1ccco1	-0.0749%	
CCc1ccc(NC(=O)C(C)OC(=O)/C=C/c2ccc(O)c(OC)c2)cc1 (stereo unspecified)	-16.3%	
CCc1c(C)c(C#N)c2nc3ccccc3n2c1Cl		0.953 µM (active)
N#CC1=C(N)Oc2cc(N)ccc2C1c1cccc(Br)c1 (stereo unspecified)	-21.5%	
O=C(N1CCN(c2ccccn2)CC1)N1c2ccccc2Sc2ccccc21	0.521%	
CCOc1ncccc1C(=O)N1CCN(c2cc(Cl)ccc2C)CC1	-5.04%	
